# Only some compounds are listed: those with a hit (about 1.1% of all), similar ones and a draw of the others.
# AmpC inh no detg – inhibitors of E. coli AmpC beta-lactamase without detergent. AmpC nitrocefin hydrolysis, absorbance 480 nm, 0.0001% Triton. Potency, µM (doses to about 57.1 µM), without a hit: at the highest dose activity change, negative = inhibition, actives largely listed as inhibitors. actives 0.52% (n = 330,000). AID 485341;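 further: plate controls were no compound for no effect and no enzyme for full effect; nearly all actives have a fitted effect of over 20% in size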
# Target sequence (P00811 whole entry, looked up): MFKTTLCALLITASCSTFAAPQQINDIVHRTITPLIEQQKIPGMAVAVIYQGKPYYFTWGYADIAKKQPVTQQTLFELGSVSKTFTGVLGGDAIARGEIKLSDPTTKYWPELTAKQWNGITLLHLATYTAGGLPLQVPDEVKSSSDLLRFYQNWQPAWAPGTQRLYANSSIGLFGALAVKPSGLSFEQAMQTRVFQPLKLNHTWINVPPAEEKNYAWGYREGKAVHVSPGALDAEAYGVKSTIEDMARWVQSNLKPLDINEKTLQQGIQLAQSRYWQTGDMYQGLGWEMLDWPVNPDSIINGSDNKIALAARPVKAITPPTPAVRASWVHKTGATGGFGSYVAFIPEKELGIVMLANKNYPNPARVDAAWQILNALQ
#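 20 mM phosphate pH 7.0 + 0.01% (detergent screen) or 0.0001% Triton X-100; 5.3 nM AmpC reagent; cpd preinc 15 min RT; nitrocefin (800 uM stock) to start; A480 q20 s × 4 min; Activity was normalised to no-enzyme and no-compound control wells.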
# SARS PLP yeast – blocks SARS-CoV papain-like protease in a yeast assay. S. cerevisiae expressing SARS-CoV PLpro, growth rescue. Potency, µM (highest dose often 32.9 µM), for the others: top-dose activity, positive = growth rescue, usual class: activators. actives 0.19% (n = 330,000). AID 485353; calls by dose curve; further: 0% is about no effect; nearly all actives have a fitted effect of over 55% in size
# FBPA Giardia inh – inhibitors of Giardia lamblia fructose-1,6-bisphosphate aldolase; A8B2U2; purified Giardia FBPA; Potency, µM (titrated, usually from 59.6 µM), for the others: at the top dose activity, negative = inhibition, actives largely listed as inhibitors; actives 0.71% (n = 290,000); further: on the % scale 0 is the no-effect control and ±100 the full control effect; nearly all actives have a fitted effect of over 55% in size
# Target sequence (A8B2U2 whole entry, looked up): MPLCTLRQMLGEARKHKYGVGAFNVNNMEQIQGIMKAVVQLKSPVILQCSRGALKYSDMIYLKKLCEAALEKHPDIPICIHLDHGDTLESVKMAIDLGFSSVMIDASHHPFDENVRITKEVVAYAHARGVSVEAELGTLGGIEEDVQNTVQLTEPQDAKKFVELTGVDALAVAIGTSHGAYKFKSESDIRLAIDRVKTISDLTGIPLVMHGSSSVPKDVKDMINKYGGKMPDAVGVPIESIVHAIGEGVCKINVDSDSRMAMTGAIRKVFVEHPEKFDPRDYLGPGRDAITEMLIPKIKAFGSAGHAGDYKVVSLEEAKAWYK
#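 Giardia FBPA (40 nM reagent) was preincubated 10 min at RT with compound (up to 57.5 uM final), then substrate plus GAPDH/TPI/NAD/arsenate coupling system with diaphorase/resazurin was added; resorufin fluorescence (525/598 nm) was read after 20 min.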
# AmpC inh detg – inhibitors of E. coli AmpC beta-lactamase with detergent. P00811. AID 485294. Potency, µM (titrated, usually from 114 µM), inactives show at the highest dose activity change, negative = inhibition, hits mostly inhibitors. actives 0.041% (n = 370,000). AmpC hydrolysis of nitrocefin, absorbance 480 nm, 0.01% Triton;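 further: 0% = no-compound wells and -100% = no-enzyme wells; nearly all actives have a fitted effect of over 25% in size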
#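 20 mM phosphate pH 7.0 + 0.01% (detergent screen) or 0.0001% Triton X-100; 5.3 nM AmpC reagent; cpd preinc 15 min RT; nitrocefin (800 uM stock) to start; A480 q20 s × 4 min; Activity was normalised to no-enzyme and no-compound control wells.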
# * = called active by the depositor; ? = inconclusive; nt = no result shown; ! = not active in a repeat; [ ] = dose if it differs, or a comment. Unless noted, the call rests on the fitted dose curve; in most records, active means well fitted curve in the direction sought with a large enough effect; inconclusive means small, poorly fitted or top-dose-only effect, or another doubt; inactive means no such curve, though single readings can be large; an effect the other way counts as inactive or inconclusive. Potency means the concentration at half of the fitted maximal effect.
SMILES,AmpC inh no detg,SARS PLP yeast,FBPA Giardia inh,AmpC inh detg
Cc1ccc2nc(NNC(=O)c3ccc(S(=O)(=O)N4CCc5ccccc5C4)cc3)sc2c1,?,5µM*,11%,?
CCCCCCOC(=O)C(C#N)c1nc2ccccc2nc1N1CCCCC1 (configuration not stated),-11%,1%,-3%,?
CCCCOC(=O)c1[nH]c2c(c1C)C(=O)CC(c1cc(OC)c(OC)c(OC)c1)C2 (configuration not stated),32µM*,3%,1%,?
O=C(CNC(=O)c1ccccc1O)N/N=C/c1cc(Br)ccc1OC(=O)/C=C/c1ccco1,3.2µM*,32%,1%,-14%
O=C(Nc1cccc(C(=O)Nc2cccc(Br)c2)c1)c1ccccc1,14µM*,-1%,-1%,?
COC(=O)c1ccccc1NC(=O)CSc1nnc2cc(C)c3cc(C)cc(C)c3n12,nt,nt,nt,3%
O=S(=O)(c1cc(O)ccc1O)c1cccc2c(S(=O)(=O)c3cc(O)ccc3O)cccc12,20µM*,-7%,nt,-10%
Cc1ccc(N=C2NC(=O)/C(=C\c3ccco3)S2)cc1,-44%,-5%,2%,-15%
CCOc1ccc(N2CC(NC(=O)c3ccco3)CC2=O)cc1 (configuration not stated),nt,nt,nt,3%
Cc1c(Nc2ncnc3c2cnn3-c2ccccc2)c(=O)n(-c2ccccc2)n1C,0.14µM*,2%,0%,5%
COc1ccc(CN2C(=O)NC(=O)/C(=C/c3ccc([N+](=O)[O-])s3)C2=O)cc1,?,-4%,-29%,-7%
CCN(CC)CCC[C@H](C)Nc1c2ccc(Cl)cc2nc2ccc(OC)cc12,nt,nt,-11%[21.7 µM],nt
CC1(C)Oc2cc3c(cc2O1)OC(C)(C)O3,nt,nt,-1%[12.9 µM],nt
C/C(=N\NC(=O)c1ccc(C)cc1)c1c(C)[nH]n(-c2ccccc2)c1=O,-35%,?,13%,0%
N#C/C(=C/c1ccc(-c2ccc(S(N)(=O)=O)cc2)o1)C(=O)Nc1ccccc1,16µM*,9%,-1%,-10%
CC1CCN(S(=O)(=O)c2ccc(NC(=O)C3CSC4(C)CCC(=O)N34)cc2)CC1 (configuration not stated),14µM*,-4%,nt,?
CCOC(=O)N1CCc2c(sc(NCc3cccc(F)c3)c2C(=O)Nc2ccc(OC)cc2OC)C1,nt,nt,nt,-2%
COc1ccc(CNC(=O)CCC2N=C3c4ccccc4N=C(SCc4ccc(F)cc4)N3C2=O)cc1 (configuration not stated),nt,nt,nt,4%
Cc1ccc(S(=O)(=O)N(C)Cc2ccc(C(=O)N/N=C3\CCCC(=O)C3)cc2)cc1,-59%,-1%,3%,-5%
O=C(CNC(=O)c1cccc(F)c1)N/N=C/c1cc(Br)ccc1OC(=O)/C=C/c1ccco1,16µM*,-25%,-20%,-6%
CCOC(=O)CC(=O)CSc1ccc2nnc(-c3ccccc3)n2n1,0.16µM*,-3%,4%,2%
O=C1COCCN1,nt,nt,3%,nt
Cc1ccnc(NC(c2cccnc2)c2ccc3cccnc3c2O)c1 (configuration not stated),2%,-3%,-10%,1%
CCOC(=O)C1=C(C)NC(=O)CC1c1cc2c(cc1[N+](=O)[O-])OCO2 (configuration not stated),-14%,2%,13µM*,5%
COc1ccc(OC)c(-c2csc(NC(=O)COC(=O)C3CCC3)n2)c1,-15%,0%,nt,-10%
SMILES,AmpC inh no detg,SARS PLP yeast,FBPA Giardia inh,AmpC inh detg
CC1(OC(=O)c2ccc(Cl)nc2)C(=O)C=c2cc(-c3ccsc3)ncc2=C1OC(=O)C1CCCC1 (configuration not stated),nt,nt,3%[12.9 µM],nt
COc1cc(C(=O)O/N=C2\C=CC(=O)C(C)=C2)cc(OC)c1OC,-13%,-17%,20µM*,1%
Cc1sc(NC(=O)c2ccccc2)c(C#N)c1-c1ccccc1,25µM*,10%,-15%,-14%
COC(=O)c1ccc(CNC(=O)CSc2nc3ccccc3[nH]2)cc1,-27%,1%,-3%,-10%
C=CC(C1=CC(=O)C(OC)=C(OC)C1=O)c1ccccc1 (configuration not stated),nt,nt,18µM*,nt
CC(C)C(C(=O)O)N1C(=O)/C(=C/c2cccn2C)SC1=S (configuration not stated),-16%,27%,-2%,-6%
CC(=O)Nc1ccn(C2OC(C(COC(C)=O)NC(=O)C3CCCN3C(=O)OC(C)(C)C)C(OC(C)=O)C2OC(C)=O)c(=O)n1 (configuration not stated),nt,nt,5%,nt
COc1ccc(NC(=S)NC(NC(=O)c2cccc(C)c2)C(Cl)(Cl)Cl)c([N+](=O)[O-])c1 (configuration not stated),4µM*,0%,-6%,0%
C=CC(C1=CC(=O)C(OC)=CC1=O)c1ccccc1 (configuration not stated),nt,nt,20µM*,nt
NC1(C(=O)O)CC(C(=O)O)C1 (configuration not stated),nt,nt,5.6µM*!,nt
COc1cccc(CSc2nc3n(n2)C(CC(C)C)C(C(=O)Nc2ccccc2OC)=C(C)N3)c1 (configuration not stated),nt,nt,nt,2%
COc1cccc(C2C(C(=O)Nc3cccnc3)=C(C)Nc3nc(SCc4ccccc4)nn32)c1 (configuration not stated),nt,nt,nt,7%
CCOC(=O)N1CCN(c2cc(=O)n(-c3ccc(Br)cc3)c(=O)[nH]2)CC1,0.56µM*,4%,-14%,?
Cn1c(C(=O)NCc2ccc(F)cc2)cc2cc(S(=O)(=O)N3CCCCC3)ccc21,nt,nt,nt,11%
Clc1ccc(N2CCN(c3ncnc4c3nc3n4CCCC3)CC2)cc1,nt,nt,nt,-6%
C#CCOc1ccccc1/C=N/NC(=O)c1ccccc1OCc1ccccc1,20µM*,-2%,nt,-9%
C/C(=N\NC(=O)c1cc2ccccc2cc1O)c1ccc(C)o1,7.9µM*,-2%,nt,1%
COc1ccc(NC(=O)CN2CCN(Cc3ccc4c(c3)OCO4)CC2)cc1OC,-2%,-1%,18µM*,5%
Cc1c(NC(=O)CSc2ccc(Cl)cc2)c(=O)n(-c2ccccc2)n1C,11%,-1%,9%,6%
CCC1OC2(C)C(O)C(/C=C/C=C/C=C/c3oc(=O)cc(OC)c3C)OC1(C)C2OC(C)=O (configuration not stated),nt,nt,-1%,nt
CN(C)c1ccc(NC(=O)/C=C/c2ccccc2Cl)cc1,2.5µM*,1%,2%,?
CCOc1ccc(C2CC(c3ccccc3C)n3nc(N)nc3N2)cc1 (configuration not stated),32µM*,9%,-3%,-4%
Cc1ccc(-c2nc3cccnc3s2)cc1NS(=O)(=O)c1ccc2c(c1)OCCO2,-4%,-21%,10%,-14%
CCN(c1ccc(Cl)cc1)S(=O)(=O)c1nnc(NC(=O)C2CCCCC2)s1,nt,nt,nt,20%
COc1ccc(-c2oc(NC(=O)c3ccc(C)cc3)c(C#N)c2-c2ccc(OC)cc2)cc1,-33%,10%,1%,?
Cc1cccc(NC(=O)Cn2cc(C(=O)c3ccco3)c3ccccc32)c1C,nt,nt,nt,-8%
COC(=O)c1cc2oc(C)cc2n1Cc1cccc(Cl)c1,nt,nt,nt,22%
O=C1NC(=O)N(c2cccc(Cl)c2)C(=O)/C1=C\c1ccc(Sc2nc3ccccc3[nH]2)o1,22µM*,9%,2%,-11%

# Bioassay records as filed in PubChem.
